Measurements published in PubChem BioAssay AID2685 (National Center for Advancing Translational Sciences (NCATS), 2010).
Out of some 320,000 compounds screened, about 2,100 (0.66%) were called active. Another 53% or so got no clear call; they are omitted. Calls come from the whole dose curve; as a rule, active = well fitted inhibition curve with a large enough effect in the signal ratio, with a control signal flat (not every such curve was filed as active); inconclusive = small, poorly fitted or top-dose-only effect, or effect the other way, or a change in a side signal; inactive = flat fitted curve, though single readings scatter; the % refers to the signal ratio. The list comes from a sample in which actives are over-represented; it also holds similar structures and randomly drawn compounds.

Experiment: qHTS Assay for Lipid Storage Modulators in Drosophila S3 Cells;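 for cell number change: cells counted by Cell Tracker Red CMTPX staining in the red channel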
Conditions: BODIPY lipid droplet fluorescence, 18-24 h, cells fed with added oleic acid; cell number change: measured here: cell count max response; series mostly up to 46.1 µM
In short: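 Laser-scanning cytometry quantifies lipid droplet accumulation (500–530 nm total intensity; droplet/cell object ratio) in oleic acid-fed (400 uM added) Drosophila S3 cells treated with a concentration series. 20 uM Triacsin C defined 100% inhibition.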
Potency is the fitted concentration of half-maximal effect.

SMILES | Potency | cell number change [%]
Cc1nn(-c2ccc(N3CCOCC3)nn2)c(C)c1CCC(=O)NCc1ccc(F)cc1 | inactive | 2.75
Cc1cccc(C)c1NC(=O)CS(=O)CC(=O)NCC1OCCc2ccccc21 (centres undefined) | inactive | 9.92
CCCCNC(=O)CC1Nc2ccccc2NC1=O (centres undefined) | inactive | 
CCn1c(CSc2nc3ccccc3s2)nnc1SCC(=O)NCC(=O)OC | 25.9 µM (active) | -13.2
Cc1ccc(NC(=O)CSc2nnc(-c3ccncc3)s2)cc1 | inactive | 5.56
CCOC(=O)[C@H]1[C@H]2COc3ccc(OC)cc3[C@@H]2N2C(=O)c3ccc(Cl)cc3NC(=O)[C@@]12C | 4.11 µM (active) | -6.2
CC(=O)Nc1ccc(NC2=CC(=O)c3ccccc3C2=O)cc1 | inactive | 4.49
CCOc1cccc(OCCn2cnc3ccccc3c2=O)c1 | inactive | 10.8
COCC(=O)Nc1cc(C(=O)NCC(C)C)ccc1Cl | inactive | 4.26
COc1cccc(OCc2cc(C(=O)N3CCC(c4ccncc4)CC3)no2)c1 | 4.11 µM (active) | 
COC(=O)COc1ccc(NC(=O)Cn2nc(-c3ccccc3)c3ccccc3c2=O)cc1 | inactive | 0.0736
O=C(NCc1nc2ccccc2[nH]1)C1=C[C@H](c2csc3ccccc23)C[C@H](OCc2ccc(CO)cc2)O1 | inactive | 13.4
Cc1[nH]c(C)c(S(=O)(=O)NCCc2ccccc2)c1C(=O)N1CCCC1 | inactive | 13.4
COc1ccc(NC(=O)CC2C(=O)NCCN2C(=O)Nc2ccc(C(F)(F)F)cc2)cc1 (centres undefined) | inactive | 12.2
O=C(COc1ccc([N+](=O)[O-])cc1)Nc1cc(C(=O)O)cc(C(=O)O)c1 | inactive | 11.2
O=C(CN1C(=O)c2cccnc2Oc2ccc(Cl)cc21)NCCc1ccccc1 | inactive | 10.9
O=c1c2ccccc2nnn1CCN1CCOCC1 | inactive | -18.2
c1ccc(Cc2ccc(OCCn3ccnc3)cc2)cc1 | 3.66 µM (active) | -8.07
Cn1c(CNC(=O)c2ccc3c(c2)OCO3)nnc1SCC(=O)Nc1ccccc1F | inactive | 3.42
O=C(NCCN1CCOCC1)c1cc2c(=O)n3ccccc3nc2n1Cc1ccccc1 | inactive | 13.8
O=C(NNC(=O)c1csc(-c2cccnc2)n1)c1ccccc1 | inactive | 5.13

SMILES | Potency | cell number change [%]
CN(C)c1ccc(NC(=O)C[n+]2ccccc2)cc1 | inactive | 22.5
COc1ccc(Nc2ncc(C#N)c(N)n2)c(OC)c1 | inactive | 3.36
CCCCNc1c(-c2cccc(SC3CCCCC3)c2)nc2ccc(Cl)cn12 | inactive | 5.29
O=C(O)C1CCCN1C(=O)OCc1ccccc1 (centres undefined) | inactive | 12.4
COc1ccc(-c2nc(/C=C3\C(C)=Nc4ccccc43)c(O)o2)cc1 | inactive | 8.93
CCC(N1CCOC1=O)S(=O)(=O)c1ccc(C)cc1 (centres undefined) | 25.9 µM (active) | -15.9
CN(c1cccc(NC(=O)CN(c2cccc(Cl)c2)S(=O)(=O)c2ccc(Cl)cc2)c1)S(C)(=O)=O | inactive | -18.4
Nc1nonc1-n1nnc(C(=O)N/N=C/c2cccc(Cl)c2Cl)c1CN1CCCC1 | inactive | 16.7
O=C(Nc1nc2ccccc2s1)C1CC(=O)N(c2ccc(Br)cc2)C1 (centres undefined) | inactive | 1.03
CC1CCN(C(=O)CN(Cc2ccc(F)cc2)S(C)(=O)=O)CC1 | inactive | -15.4
COc1ccc(NC(=O)C2=CC(c3ccco3)=NS(=O)(=O)N2C)cc1 | inactive | 15
COc1ccc(N2CCN(CCCNC(=O)CN3C(=O)COc4ccccc43)CC2)cc1 | inactive | -22.1
C=CCNC(=S)NNC(=O)C(CCCC)CC(O)COCC(C)C (centres undefined) | inactive | 6.35
O=C(O)CC(Cc1ccc(Br)cc1)C(=O)O (centres undefined) | inactive | -24.7
CC(=O)C1=C(O)C(=O)N(CCc2c[nH]c3ccccc23)C1c1ccccc1 (centres undefined) | inactive | 3.29
Cc1ccc(-n2ncc(C(=O)N3CCN(C(=O)c4ccco4)CC3)c2-n2cccc2)cc1 | inactive | -13.4
Cn1c(C(=O)NCC2CCCO2)cc2oc3ccccc3c21 (centres undefined) | 0.58 µM (active) | -14.1
Cc1ccccc1S(=O)(=O)Oc1ccccc1C(=O)Oc1ccccc1 | inactive | -11.7
Clc1ccc(NNc2ccnc3cc(Cl)ccc23)cc1 | inactive | 9.5
CC(=O)N/C(=C/c1ccccc1)C(=O)NCCO | inactive | 7.72
O=C(c1ccc(CS(=O)Cc2ccccc2Cl)o1)N1CCN(c2ccccn2)CC1 (centres undefined) | inactive | 

SMILES | Potency | cell number change [%]
O=C(Nc1ccc(F)cc1)c1ccc(CN2CCc3ccccc3C2)cc1 | 5.17 µM (active) | -4.53
CCC1Sc2ccc(S(=O)(=O)CCC(=O)NCc3ccc(C)o3)cc2NC1=O (centres undefined) | inactive | -1.81
Cn1c(=O)c2c(nc(NCCCO)n2Cc2cccc(Br)c2)n(C)c1=O | inactive | 
CC(C)(C)OC(=O)[C@H](NC(=O)OCc1ccccc1)c1ccccc1 | inactive | -4.27
CN(c1ccc(C(=O)N2CCCCC2)cc1)S(=O)(=O)c1ccccc1 | inactive | -27
O=C(COc1ccccc1)N1CCNC1=O | 11.6 µM (active) | -10.9
COc1ccc(-n2c(=S)[nH]c3cc(C(=O)NCc4ccccc4)ccc3c2=O)c(OC)c1 | inactive | 8.56
CC(=O)c1cccc(NC(=O)c2cccc(S(=O)(=O)N3CCOCC3)c2)c1 | inactive | 0.952
O=C(NNC(=O)[C@H]1CC=CC[C@H]1C(=O)O)c1ccc(Cl)cc1Cl | inactive | 10.3
CC(C)(C)OC(=O)N1CCC(C(=O)O)CC1 | inactive | 14
COc1cc(C#N)ccc1OCC(=O)NCc1cccs1 | inactive | 
C/C(Cl)=C\Cn1c(NCCc2ccccc2)nc2c1c(=O)n(C)c(=O)n2C | 6.51 µM (active) | -18.8
COc1ccc(O)c(-c2cc(-c3ccccc3[N+](=O)[O-])[nH]n2)c1 | inactive | -1.9
Cc1ccccc1-n1ncc2c1CC(C)(C)CC2NC(=O)CCN1CCCCC1=O (centres undefined) | inactive | -9.29
CCOc1ccc(S(=O)(=O)N2CCC(C(=O)N3CCc4ccccc4C3)CC2)cc1 | 7.31 µM (active) | -23.3
Cc1cccc(C)c1OCc1cc(C(=O)N2CCC(c3ccncc3)CC2)no1 | inactive | -16.1
CCN(CC)S(=O)(=O)c1ccc(OC)c(NC(=O)C2CC(=O)N(c3ccc4c(c3)OCCO4)C2)c1 (centres undefined) | inactive | -25.9
Cc1cccc(C(=O)NCc2nnc(SCC(=O)Nc3nncs3)n2C)c1 | inactive | -2.14
CC(C)(C)C(=O)/C=c1\s/c(=C\c2ccc(-c3ccc([N+](=O)[O-])cc3)o2)c(=O)n1CC(=O)NC(N)=O | 1.03 µM (active) | -31.4
COc1ccc(CC(=O)Nc2cccc(S(=O)(=O)N3CCCCC3)c2)cc1 | inactive | -18.3
